Hits are enriched below; roughly 27% of the tested compounds scored in any of these assays.
CYP2C9 inh: blocks human cytochrome P450 2C9; P11712; CYP2C9 Supersomes, luciferin-H conversion, luminescence; inhibition, % at 5 µM; 20% of 96,000 active;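 active = blocking of liver enzyme CYP2C9 beyond about 50% at 5 µM, limit read from the data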
CYP2C9 activ: increases human cytochrome P450 2C9 activity; P11712; recombinant CYP2C9, luciferin-H conversion, luminescence; hits give high values; factor 1 = untreated enzyme, 0 = blocked; activation factor at 5 µM; 1.4% of 96,000 active;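 active = activation factor of 2 or more for CYP2C9 at a 5 µM dose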;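 also: 0 = sulfaphenazole-blocked wells and 1 = vehicle-only wells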
CYP2C19 act: activators of human cytochrome P450 2C19 | P33261 | activation factor at 5 µM | 96,000 tested, under 10 active | recombinant CYP2C19, luciferin-H EGE luminescence; hits give high values; 0 = fully inhibited enzyme, 1 = untreated enzyme | AID 1025;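 active = activation factor of at least 2 at 5 µM in the primary screen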;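 also: 0 = wells with 2.5 mM tranylcypromine and 1 = vehicle-only wells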
Target sequence (P33261 whole entry, looked up): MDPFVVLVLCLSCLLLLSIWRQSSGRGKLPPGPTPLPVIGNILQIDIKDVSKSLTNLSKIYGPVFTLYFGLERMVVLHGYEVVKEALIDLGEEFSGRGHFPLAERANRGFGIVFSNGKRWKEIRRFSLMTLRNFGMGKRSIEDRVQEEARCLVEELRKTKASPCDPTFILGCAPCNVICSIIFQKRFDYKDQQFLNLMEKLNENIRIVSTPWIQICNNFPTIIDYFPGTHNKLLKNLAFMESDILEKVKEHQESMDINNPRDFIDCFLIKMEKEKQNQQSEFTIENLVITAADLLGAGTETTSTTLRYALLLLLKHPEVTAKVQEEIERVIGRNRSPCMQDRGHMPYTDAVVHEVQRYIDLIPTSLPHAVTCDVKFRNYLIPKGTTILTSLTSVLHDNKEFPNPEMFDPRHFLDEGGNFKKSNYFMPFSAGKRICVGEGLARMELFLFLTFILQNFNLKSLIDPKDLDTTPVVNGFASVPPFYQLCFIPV
Cav32 inh: blocks human Cav3.2 T-type calcium channel | O95180 | Cav3.2-expressing cells, Fluo-4 calcium fluorescence FDSS; hits give low values | B-score at 10 µM | 4% of 100,000 active | AID 449739;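 active = single-dose well whose peak fluorescence ratio is a statistical outlier from its plate by either plate-standardised score or position-corrected B-score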
CYP2C19 inh: human CYP2C19 inhibition; P33261; CYP2C19 Supersomes, luciferin-H EGE luminescence, 30 min; inhibition, % at 5 µM; 21% of 96,000 active; AID 778;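 active = CYP2C19 inhibition above a set limit at 5 µM in the primary screen, cut at about 50% in these data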;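 also: plate controls were negative control wells for no effect and 2.5 mM tranylcypromine positive control for full effect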
The depositor's hits bear a star; . = no result shown.

SMILES | CYP2C9 inh | CYP2C9 activ | CYP2C19 act | Cav32 inh | CYP2C19 inh
Cc1nnc(NC(=O)c2ccc(C)c(S(=O)(=O)N3CCCCCC3)c2)s1 | -9 | 1.1 | 1 | -0.12 | -4
CN(c1ccccc1)S(=O)(=O)c1ccc(C(=O)Nc2nnc(-c3ccc(F)cc3)o2)cc1 | 34 | 0.7 | 1 | -7.5* | 5
COc1ccc(N=C(N(C)C)P(=O)(N(C)C)N(C)C)cc1 | -8 | 1.1 | 0.9 | 0.0025 | 8
CCC(C)(c1ccc(C=O)s1)c1ccc(C=O)s1 | 52* | 0.5 | 0.7 | 0.067 | 28
O=C(NCC1CCCO1)c1ccc2c(=O)n(Cc3ccco3)c(SCC(=O)N3CCCC3)nc2c1 (stereo not given) | 49 | 0.5 | 1 | 1.1 | 2
Nn1c(SC/C=C/c2ccccc2)nnc1-c1ccccn1 | 27 | 0.7 | 0.4 | -0.15 | 61*
O=C(COC(=O)CCC(=O)c1ccc2c(c1)OCCO2)NCc1ccc2c(c1)OCO2 | 81* | 0.2 | 0.5 | 0.77 | 50
CC(C)NC(=O)c1cc(-n2cnnc2)ccc1Cl | -4 | 1 | 1.1 | -0.04 | -5
ONC=Nc1cccc2nonc12 | 6 | 0.9 | 1 | -0.12 | 2
COC(=O)CSc1nc2ccccc2nc1SCC(=O)OC | 25 | 0.8 | 0.5 | -0.7 | 54*
COc1ccccc1C1C=C(c2ccccc2)Nc2nnnn21 (stereo not given) | . | . | . | -0.12 | .
CN(C)C(=O)c1ccc(COc2ccccc2Br)o1 | 26 | 0.7 | 0.2 | -2.7 | 83*
CN(c1ccc(C(=O)N2CCOCC2)cc1[N+](=O)[O-])C1CCCCC1 | -2 | 1 | 1 | -1.4 | 0
COc1ccc2[nH]c(=O)c(CN(CCCN(C)C)C(=O)Nc3ccc(F)cc3)cc2c1 | -5 | 1.1 | 0.8 | -2 | 16
O=c1[nH]c(NCCO)nc2c1C1(CCCC1)Cc1ccccc1-2 | 26 | 0.7 | 0.9 | -4.1* | 7
O=C(CSc1nc2ccc(S(=O)(=O)N3CCOCC3)cc2[nH]1)N1CCOCC1 | 6 | 0.9 | 0.8 | 1.2 | 16
c1ccc(-c2nc(-n3ccnc3)nc(-n3ccnc3)n2)cc1 | 49 | 0.5 | 0.4 | 0.79 | 56*
COc1ccc(-c2c(C)nn3c(N4CCC(C(=O)NCCN(C)C)CC4)cc(C)nc23)cc1OC | -4 | 1 | 1.1 | 3.1* | -10
COc1ccc(OC)c(C2=Nn3c(nnc3-c3cccc(OC(C)C)c3)SC2)c1 | 10 | 0.9 | 1 | -0.54 | 4
Cc1ccc(S(=O)(=O)CCc2nnc(NC(=O)COc3cccc(C)c3)s2)cc1 | 5 | 0.9 | 1 | 1.3 | -4
Cc1ccc(S(=O)(=O)NCCN2CCOCC2)cc1 | -6 | 1.1 | 0.8 | 0.0069 | 20
CCOC(=O)CSc1nc2cc(C(=O)OC)ccc2c(=O)n1CCN1CCOCC1 | 12 | 0.9 | 0.3 | 0.22 | 69*
COC(=O)C1=C(N)Oc2cc(C)n(Cc3cccnc3)c(=O)c2C1c1cccc(OC)c1OC (stereo not given) | 50* | 0.5 | 0.7 | 1.7 | 35
O=S(=O)(c1cccc2nsnc12)N1CCCC1 | . | . | . | 0.73 | .
O=C(c1cccs1)N(Cc1ccco1)C1CCS(=O)(=O)C1 (stereo not given) | -5 | 1.1 | 0.4 | -2 | 56*
SMILES | CYP2C9 inh | CYP2C9 activ | CYP2C19 act | Cav32 inh | CYP2C19 inh
CC(C)(C)Nc1ncnc2c1cnn2-c1ccccc1 | 63* | 0.4 | 0.6 | -1.4 | 36
CCOc1ccc(-c2nnc(NC(=O)c3ccc(OCC(C)C)c(OC)c3)o2)cc1 | 0 | 1 | 0.9 | -4.2* | 14
CC(C)C1CC(O)(C2(O)CCCCC2)ON1 (stereo not given) | -7 | 1.1 | 1.1 | 0.41 | -13
Cc1nnc(NC(=O)CSc2nnnn2Cc2ccccc2)s1 | 86* | 0.1 | 1 | 0.26 | -2
CCC1(C)Cc2c(sc3c2c2ncnn2c2nnc(SCC(=O)NCc4ccco4)n32)CO1 (stereo not given) | 43 | 0.6 | 0.9 | 3.7* | 11
Cc1csc(SCC(=O)Nc2ccc(S(=O)(=O)N3CCCC3)cc2)n1 | 94* | 0.1 | 0.4 | 0.23 | 65*
CCC(c1nnnn1CCOC)N1CCN(Cc2ccccc2)CC1 (stereo not given) | 18 | 0.8 | 0.9 | -0.05 | 10
CCCCN(CC)Cc1ccc(CNC(=O)Nc2ccc(F)cc2)o1 | 37 | 0.6 | 0.8 | 1 | 22
Cc1ccc(NC(=O)CC2S/C(=N/c3nccs3)N(C)C2=O)cc1C (stereo not given) | 79* | 0.2 | 0.1 | -0.022 | 86*
Cn1c(CN2CCCCC2)c(C#N)c2ccccc21 | 13 | 0.9 | 0 | -1.2 | 98*
CCOC(=O)N1CCC(NC(=O)CS(=O)(=O)Cc2nc(-c3cccc(OC)c3)oc2C)CC1 | 12 | 0.9 | 0.9 | 0.079 | 10
COc1ccc(S(=O)(=O)N(C)CC(=O)NC2CCCCC2)cc1OC | -61 | 1.6 | 0.7 | 0.68 | 29
COc1cccc(N2CCN(Cc3nc4ccccc4c(=O)[nH]3)CC2)c1 | 34 | 0.7 | 0.8 | . | 21
CCOC(=O)Cc1csc(NC(=O)CSc2nc(N)c3c(C)c(C)sc3n2)n1 | 59* | 0.4 | 0.8 | 0.12 | 19
CC1CCCN(C(=O)CSc2nc3ccccc3o2)C1 (stereo not given) | 3 | 1 | 0.7 | . | 27
CCn1cc([N+](=O)[O-])c(C(=O)Nc2c(C)nn(Cc3c(F)c(F)c(F)c(F)c3F)c2C)n1 | 7 | 0.9 | 0.9 | -3.6 | 8
C[C@@H](C(=O)N1CCN(C(=O)OC(C)(C)C)CC1)n1cc(CCCN=C(NC(=O)OC(C)(C)C)NC(=O)OC(C)(C)C)nn1 | . | . | . | -0.98 | .
C=CCn1c(N)cc(=O)nc1SCC(=O)N1CCN(c2ccc(F)cc2)CC1 | 4 | 1 | 0.8 | -0.086 | 20
Cc1ccc(C(O)c2nc3ccccc3n2C(C)C)cc1 (stereo not given) | 48 | 0.5 | 0.1 | . | 92*
COc1ccccc1OCC(=O)NCCNC(=O)COc1ccccc1OC | -15 | 1.1 | 0.9 | 0.2 | 8
COCCCN=C(c1ccco1)n1c(=S)nc(-c2ccco2)n(CCCOC)c1=S | 61* | 0.4 | 0.6 | -0.13 | 36
Cc1cccc(CCNC(=O)C2CCCN(S(=O)(=O)c3cnc[nH]3)C2)c1 (stereo not given) | 77* | 0.2 | 0.1 | -0.61 | 92*
Clc1cccc(Cl)c1Cn1cnc2c(NCc3ccco3)ncnc21 | 14 | 0.9 | 1.1 | -0.018 | -7
Cc1c(C(=O)N2CCCCC2)sc(NC(=O)c2ccco2)c1C#N | . | . | . | 0.05 | .
CCc1cccc(C)c1NC(=S)NCc1ccc2[nH]c(C)cc2c1 | . | . | . | -2.4 | .
O=C(N/N=C1\CCCc2ccccc21)c1ccc([N+](=O)[O-])cc1Cl | -30 | 1.3 | 0.9 | 0.12 | 11
Cc1ccc(OCCN2C(=O)c3ccccc3C2=O)cc1 | 38 | 0.6 | 0.2 | -1.9 | 81*

Source: PubChem BioAssay
